Source: PubChem BioAssay (Tox21)
Records with an inconclusive call do not appear. The source made the active and inactive calls. The call rests on the fitted dose curve; in most records, active means well fitted curve in the direction sought with a large enough effect in the repeat runs; inconclusive means weak or mixed curves; inactive means no such curve, though single readings can be large; an effect the other way counts as inactive or inconclusive.

What was measured:
[1] = target: Cytochrome P450 2D6 (Homo sapiens) (UniProt P10635); test: Cytochrome P450 Family 2 Subfamily D Member 6 (CYP2D6) small molecule antagonists: luciferase reporter qHTS assay (AID 1671196); further: nearly all actives have a fitted effect of over 50% in size; on activity change, negative = inhibition: series mostly up to about 120 µM
Sequence of Cytochrome P450 2D6 (Homo sapiens) (P10635 whole entry, looked up): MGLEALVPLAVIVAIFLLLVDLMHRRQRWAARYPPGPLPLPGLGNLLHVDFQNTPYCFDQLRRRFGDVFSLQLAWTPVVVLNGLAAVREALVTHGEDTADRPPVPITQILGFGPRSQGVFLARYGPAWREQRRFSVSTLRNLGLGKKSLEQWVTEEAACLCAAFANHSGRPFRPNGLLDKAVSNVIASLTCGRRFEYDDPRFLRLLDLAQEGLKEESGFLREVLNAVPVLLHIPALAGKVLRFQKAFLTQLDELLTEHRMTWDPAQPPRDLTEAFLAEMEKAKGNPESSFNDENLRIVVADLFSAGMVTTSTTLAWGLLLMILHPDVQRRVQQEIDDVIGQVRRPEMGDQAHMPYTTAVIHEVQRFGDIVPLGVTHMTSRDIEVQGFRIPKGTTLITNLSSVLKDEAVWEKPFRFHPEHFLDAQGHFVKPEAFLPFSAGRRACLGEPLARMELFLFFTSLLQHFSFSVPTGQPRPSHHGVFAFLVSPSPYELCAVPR
Summary of the method: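 Chemicals tested for interference with CYP2D6 activity; proluciferin substrate, NADPH regeneration, 1 h at room temperature, luminescent detection.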

[2] = target: Cytochrome P450 2C19 (Homo sapiens) (UniProt P33261); test: Cytochrome P450 Family 2 Subfamily C Member 19 (CYP2C19) small molecule antagonists: luciferase reporter qHTS assay (AID 1671197); further: nearly all actives have a fitted effect of over 65% in size; on activity change, negative = inhibition: series mostly up to about 120 µM
Sequence of Cytochrome P450 2C19 (Homo sapiens) (P33261 whole entry, looked up): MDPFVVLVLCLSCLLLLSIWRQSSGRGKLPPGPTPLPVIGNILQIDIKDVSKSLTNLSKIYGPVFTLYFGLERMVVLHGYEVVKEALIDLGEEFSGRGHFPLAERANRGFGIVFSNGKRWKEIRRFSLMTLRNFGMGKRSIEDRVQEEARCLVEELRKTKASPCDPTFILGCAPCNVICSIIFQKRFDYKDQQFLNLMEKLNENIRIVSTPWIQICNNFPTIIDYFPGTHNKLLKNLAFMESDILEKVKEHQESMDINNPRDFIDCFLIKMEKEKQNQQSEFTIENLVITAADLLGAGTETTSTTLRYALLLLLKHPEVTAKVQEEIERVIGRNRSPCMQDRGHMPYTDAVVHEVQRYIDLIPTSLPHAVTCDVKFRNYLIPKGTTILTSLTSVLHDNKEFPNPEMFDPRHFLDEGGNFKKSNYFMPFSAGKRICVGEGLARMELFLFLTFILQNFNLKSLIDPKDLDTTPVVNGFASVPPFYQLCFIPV
Summary of the method: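 P450-Glo CYP2C19 system: enzyme-substrate mix with compound 10 min at room temperature, then NADPH regeneration solution, 1 h at 37C. Proluciferin-to-luciferin conversion detected by luminescence after 20 min with detection reagent; ketoconazole as positive control.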

[3] = target: Cytochrome P450 2C9 (Homo sapiens) (UniProt P11712); test: Cytochrome P450 Family 2 Subfamily C Member 9 (CYP2C9) small molecule antagonists: luciferase reporter qHTS assay (AID 1671198); further: nearly all actives have a fitted effect of over 50% in size; on activity change, negative = inhibition: series mostly up to about 120 µM
Sequence of Cytochrome P450 2C9 (Homo sapiens) (P11712 whole entry, looked up): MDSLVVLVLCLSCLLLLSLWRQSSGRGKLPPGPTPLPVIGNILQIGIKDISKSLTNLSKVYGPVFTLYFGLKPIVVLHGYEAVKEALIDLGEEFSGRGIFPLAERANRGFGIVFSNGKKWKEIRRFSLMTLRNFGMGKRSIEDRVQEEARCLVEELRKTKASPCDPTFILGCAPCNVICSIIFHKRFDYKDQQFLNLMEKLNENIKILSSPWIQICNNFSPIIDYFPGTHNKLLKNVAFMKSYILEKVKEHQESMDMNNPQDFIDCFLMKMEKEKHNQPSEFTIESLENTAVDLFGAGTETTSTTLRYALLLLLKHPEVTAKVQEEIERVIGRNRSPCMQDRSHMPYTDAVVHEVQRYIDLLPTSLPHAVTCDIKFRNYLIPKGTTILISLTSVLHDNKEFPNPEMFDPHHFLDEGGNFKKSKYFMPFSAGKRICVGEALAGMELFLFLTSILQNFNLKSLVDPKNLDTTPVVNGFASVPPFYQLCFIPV
Summary of the method: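 P450-Glo proluciferin substrate with CYP2C9 enzyme; 10 min RT preincubation, then NADPH regeneration 1 h at 37C; luciferin detection reagent 20 min RT, luminescence in relative luminescence units.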

[4] = target: Cytochrome P450 1A2 (Homo sapiens) (UniProt P05177); test: Cytochrome P450 Family 1 Subfamily A Member 2 (CYP1A2) small molecule antagonists: luciferase reporter qHTS assay (AID 1671199); further: nearly all actives have a fitted effect of over 50% in size; on activity change, negative = inhibition: series mostly up to about 120 µM
Sequence of Cytochrome P450 1A2 (Homo sapiens) (P05177 whole entry, looked up): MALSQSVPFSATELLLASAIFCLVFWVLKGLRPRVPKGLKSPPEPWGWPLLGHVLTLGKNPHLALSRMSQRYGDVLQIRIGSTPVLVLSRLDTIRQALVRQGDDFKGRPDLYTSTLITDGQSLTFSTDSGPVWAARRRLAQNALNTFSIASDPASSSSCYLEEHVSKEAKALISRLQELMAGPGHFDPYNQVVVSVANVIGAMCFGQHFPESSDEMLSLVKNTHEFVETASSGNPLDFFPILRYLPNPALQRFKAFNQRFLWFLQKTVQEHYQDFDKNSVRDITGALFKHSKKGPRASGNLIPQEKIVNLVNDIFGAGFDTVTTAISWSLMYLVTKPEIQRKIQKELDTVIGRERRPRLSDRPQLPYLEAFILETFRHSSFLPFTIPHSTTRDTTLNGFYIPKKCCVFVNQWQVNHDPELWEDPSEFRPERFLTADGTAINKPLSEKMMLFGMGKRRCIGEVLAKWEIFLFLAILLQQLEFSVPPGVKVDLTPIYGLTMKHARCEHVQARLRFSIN
Summary of the method: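 Read-out is luminescence from luciferin detection reagent (20 min) proportional to CYP1A2 activity; compounds in DMSO preincubated 10 min with enzyme and proluciferin substrate, then NADPH regeneration solution, 1 h, room temperature.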

[5] = target: Voltage-gated inwardly rectifying potassium channel KCNH2 (Homo sapiens) (UniProt Q12809); test: Human Ether-a-go-go-Related Gene (hERG) channel small molecule antagonists: fluorescence cell-based qHTS assay (AID 1671200); further: nearly all actives have a fitted effect of over 50% in size;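 on activity change, negative = inhibition: hERG-expressing U2OS cells given a thallium stimulus after FluxOR II dye loading; series mostly up to about 77 µM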
Sequence of Voltage-gated inwardly rectifying potassium channel KCNH2 (Homo sapiens) (Q12809 whole entry, looked up): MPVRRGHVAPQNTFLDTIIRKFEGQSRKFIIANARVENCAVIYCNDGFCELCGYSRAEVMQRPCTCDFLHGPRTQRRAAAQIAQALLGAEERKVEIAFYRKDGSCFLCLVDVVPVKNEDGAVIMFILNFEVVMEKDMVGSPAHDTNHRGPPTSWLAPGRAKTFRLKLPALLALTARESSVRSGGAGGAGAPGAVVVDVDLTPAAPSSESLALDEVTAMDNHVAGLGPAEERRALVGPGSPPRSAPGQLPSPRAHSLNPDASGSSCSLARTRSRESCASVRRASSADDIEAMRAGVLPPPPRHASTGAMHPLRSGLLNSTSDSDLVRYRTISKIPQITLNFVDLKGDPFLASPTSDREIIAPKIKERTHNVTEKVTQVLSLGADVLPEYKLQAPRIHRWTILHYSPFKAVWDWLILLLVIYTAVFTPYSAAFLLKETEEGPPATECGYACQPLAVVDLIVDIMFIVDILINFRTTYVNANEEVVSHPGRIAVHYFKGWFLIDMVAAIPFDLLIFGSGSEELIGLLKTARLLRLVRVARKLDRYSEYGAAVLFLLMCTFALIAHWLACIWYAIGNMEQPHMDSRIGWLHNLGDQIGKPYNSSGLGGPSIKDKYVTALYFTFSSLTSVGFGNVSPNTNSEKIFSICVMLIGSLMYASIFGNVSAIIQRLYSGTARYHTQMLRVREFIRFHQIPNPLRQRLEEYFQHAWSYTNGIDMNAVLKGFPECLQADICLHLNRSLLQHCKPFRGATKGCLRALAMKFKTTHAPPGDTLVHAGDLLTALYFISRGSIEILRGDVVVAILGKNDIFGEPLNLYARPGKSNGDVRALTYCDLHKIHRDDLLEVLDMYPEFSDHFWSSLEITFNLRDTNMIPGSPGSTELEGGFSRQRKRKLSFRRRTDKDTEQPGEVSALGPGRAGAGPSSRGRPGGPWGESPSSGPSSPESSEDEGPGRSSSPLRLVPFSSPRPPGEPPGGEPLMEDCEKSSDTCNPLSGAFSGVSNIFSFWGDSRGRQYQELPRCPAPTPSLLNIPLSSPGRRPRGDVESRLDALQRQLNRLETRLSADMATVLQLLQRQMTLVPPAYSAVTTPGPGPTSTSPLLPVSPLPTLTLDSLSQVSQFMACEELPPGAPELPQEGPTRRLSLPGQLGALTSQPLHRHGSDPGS
Summary of the method: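 Kinetic two-minute fluorescence traces, sampled at 1 s, were collected following thallium stimulus of U2OS cells (1000 per well) that had been cultured overnight at 37 C and loaded with FluxOR II.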

[6] = target: Cytochrome P450 3A4 (Homo sapiens) (UniProt P08684); test: Cytochrome P450 Family 3 Subfamily A Member 4 (CYP3A4) small molecule antagonists: luciferase reporter qHTS assay (AID 1671201); further: nearly all actives have a fitted effect of over 50% in size; on activity change, negative = inhibition: series mostly up to about 120 µM
Sequence of Cytochrome P450 3A4 (Homo sapiens) (P08684 whole entry, looked up): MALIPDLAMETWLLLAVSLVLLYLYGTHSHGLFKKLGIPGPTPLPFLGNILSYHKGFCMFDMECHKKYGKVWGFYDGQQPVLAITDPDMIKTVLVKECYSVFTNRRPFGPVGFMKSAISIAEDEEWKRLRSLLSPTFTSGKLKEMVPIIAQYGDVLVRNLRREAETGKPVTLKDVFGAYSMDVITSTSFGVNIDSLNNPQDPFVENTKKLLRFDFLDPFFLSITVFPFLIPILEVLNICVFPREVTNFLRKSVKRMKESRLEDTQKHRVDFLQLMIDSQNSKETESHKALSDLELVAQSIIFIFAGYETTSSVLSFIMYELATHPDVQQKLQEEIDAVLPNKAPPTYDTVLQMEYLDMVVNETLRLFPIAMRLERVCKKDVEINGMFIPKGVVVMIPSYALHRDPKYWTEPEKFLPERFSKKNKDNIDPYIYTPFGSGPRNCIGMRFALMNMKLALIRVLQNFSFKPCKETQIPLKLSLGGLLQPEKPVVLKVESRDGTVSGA
Summary of the method: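 Proluciferin-to-luciferin conversion by CYP3A4, NADPH-regenerated, 1 h RT; luminescence read as RLU. Ketoconazole as control.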
On the % scale 0 is the no-effect control and ±100 the full control effect; potency means the concentration at half of the fitted maximal effect.

CC(=O)C(C)=O
inactive: Potency [1] | Potency [2] | Potency [3] | Potency [4] | Potency [5] | Potency [6]

CC(C)CC(O)CC(C)C
inactive: Potency [1] | Potency [2] | Potency [3] | Potency [4] | Potency [5] | Potency [6]

CC(C)C(=O)OCCOc1ccccc1
inactive: Potency [1] | Potency [5] | Potency [6]
active: Potency [2] 39.9 µM | Potency [3] 39.9 µM | Potency [4] 31.7 µM

Nc1ccc(F)cc1
inactive: Potency [1] | Potency [2] | Potency [3] | Potency [4] | Potency [5] | Potency [6]

O=C(O)c1cccc(C[C@@H]2COc3ccc(OCc4nc5cc(F)ccc5s4)cc3[C@@H]2O)c1
inactive: Potency [1] | Potency [2] | Potency [5] | Potency [6]
active: Potency [3] 40 µM | Potency [4] 31.8 µM

CCc1ccc(C)cc1
inactive: Potency [1] | Potency [2] | Potency [3] | Potency [4] | Potency [5] | Potency [6]

O=S(=O)(Cl)c1c(Cl)cccc1Cl
inactive: Potency [2] | Potency [3] | Potency [4] | Potency [5] | Potency [6]
active: Potency [1] 25.1 µM

CC(C)OC(=O)c1ccccc1C(=O)OC(C)C
inactive: Potency [1] | Potency [5] | Potency [6]
active: Potency [2] 79.6 µM | Potency [3] 39.9 µM | Potency [4] 3.56 µM

CCOC(=O)C(C)O (stereo unspecified)
inactive: Potency [1] | Potency [2] | Potency [3] | Potency [4] | Potency [5] | Potency [6]

COc1ccc(CCN(C)CCCN2CCc3cc(OC)c(OC)cc3CC2=O)cc1OC
inactive: Potency [1] | Potency [2] | Potency [3] | Potency [4] | Potency [6]

COc1cc(NS(=O)(=O)c2ccc(N)cc2)nc(C)n1
inactive: Potency [1] | Potency [2] | Potency [3] | Potency [4] | Potency [5] | Potency [6]

O=C(c1ccccc1)C1CCC1
inactive: Potency [1] | Potency [2] | Potency [3] | Potency [4] | Potency [5] | Potency [6]

CCCCCCCCCCCCCCCC(=O)OCC
inactive: Potency [1] | Potency [2] | Potency [3] | Potency [4] | Potency [5] | Potency [6]

COC(OC)OC
inactive: Potency [1] | Potency [2] | Potency [3] | Potency [4] | Potency [5] | Potency [6]

CC(C)N(C)C
inactive: Potency [1] | Potency [2] | Potency [3] | Potency [4] | Potency [5] | Potency [6]

c1ccc(CCCc2ccncc2)cc1
inactive: Potency [5]
active: Potency [1] 4.48 µM | Potency [2] 0.633 µM | Potency [3] 2 µM | Potency [4] 1.42 µM | Potency [6] 0.448 µM

CCCCCCC(CO)CCCC (stereo unspecified)
inactive: Potency [1] | Potency [2] | Potency [3] | Potency [4] | Potency [5] | Potency [6]

O=C(NC(Cc1cc(=O)[nH]c2ccccc12)C(=O)O)c1ccc(Cl)cc1 (stereo unspecified)
inactive: Potency [1] | Potency [2] | Potency [3] | Potency [4] | Potency [5] | Potency [6]

CNC1CCCN(c2c(F)cc3c(=O)c(C(=O)O)cn(C4CC4)c3c2OC)C1 (stereo unspecified)
inactive: Potency [1] | Potency [2] | Potency [3] | Potency [4] | Potency [6]

CC(=O)NNC(C)=O
inactive: Potency [1] | Potency [2] | Potency [3] | Potency [4] | Potency [5] | Potency [6]

CCCCC[C@H](O)/C=C/[C@H]1[C@H](O)CC(=O)[C@@H]1C/C=C\CCCC(=O)O
inactive: Potency [1] | Potency [2] | Potency [3] | Potency [4] | Potency [5] | Potency [6]

CN1CCCN(C(c2ccccc2)c2ccc(Cl)cc2)CC1 (stereo unspecified)
active: Potency [1] 0.49 µM | Potency [5] 1.9 µM
inactive: Potency [2] | Potency [4]

CCCCCCCCCCCCCCCCCC(=O)OCC(CC)CCCC (stereo unspecified)
inactive: Potency [1] | Potency [2] | Potency [3] | Potency [5] | Potency [6]

COC(C)(C)OC
inactive: Potency [1] | Potency [3] | Potency [5]
active: Potency [2] 69 µM

O=C(O)c1cc(Cl)cc(Cl)c1O
inactive: Potency [1] | Potency [2] | Potency [5] | Potency [6]
active: Potency [3] 28.3 µM

O=c1[nH][nH]c(=O)c2cc([N+](=O)[O-])ccc12
inactive: Potency [1] | Potency [2] | Potency [4] | Potency [5]

Cc1ccc(N(CC2=NCCN2)c2cccc(O)c2)cc1
inactive: Potency [4]
active: Potency [1] 0.776 µM | Potency [2] 17.4 µM

CC1C(C)(C)C2=C(C(=O)CCC2)C1(C)C (stereo unspecified)
inactive: Potency [1] | Potency [2] | Potency [3] | Potency [5] | Potency [6]

CCCCCCC(O)CCCCCCCCCCC(=O)OC (stereo unspecified)
inactive: Potency [1] | Potency [2] | Potency [4] | Potency [5]

C1=CCC2CC=CC2C1 (stereo unspecified)
active: Potency [2] 70.9 µM
inactive: Potency [1] | Potency [3] | Potency [5]

CN1C(CSCC(F)(F)F)Nc2cc(Cl)c(S(N)(=O)=O)cc2S1(=O)=O (stereo unspecified)
inactive: Potency [1] | Potency [2] | Potency [4]

CC(=O)OC(C)C[N+](C)(C)C (stereo unspecified)
inactive: Potency [1] | Potency [2] | Potency [3] | Potency [5] | Potency [6]

Nc1nc(-c2ccc([N+](=O)[O-])cc2)cs1
active: Potency [2] 3.6 µM | Potency [4] 5.08 µM
inactive: Potency [1] | Potency [5]

COC(=O)C1=C(C)NC(C)=C(C(=O)OC(C)(C)CN(C)CCC(c2ccccc2)c2ccccc2)C1c1cccc([N+](=O)[O-])c1 (stereo unspecified)
active: Potency [1] 4.36 µM | Potency [2] 1.38 µM | Potency [3] 2.45 µM | Potency [5] 2.39 µM

Cc1ccc2c(c1)CCCN2
inactive: Potency [5]
active: Potency [1] 28.3 µM | Potency [2] 39.9 µM | Potency [4] 3.17 µM

COc1ccc(C)cc1
inactive: Potency [3] | Potency [5] | Potency [6]
active: Potency [1] 17.8 µM | Potency [2] 79.6 µM

CC1CCc2nccnc21 (stereo unspecified)
inactive: Potency [1] | Potency [2] | Potency [3] | Potency [5]

CCCCCCOC(=O)CCCCC
inactive: Potency [1] | Potency [2] | Potency [3] | Potency [5] | Potency [6]

CCCCCCCC/C=C/C(=O)O
inactive: Potency [1] | Potency [2] | Potency [3] | Potency [5] | Potency [6]

CC1CCCO1 (stereo unspecified)
inactive: Potency [1] | Potency [2] | Potency [3] | Potency [5] | Potency [6]

CC1=CC[C@@H]2C[C@H]1C2(C)C
inactive: activity change, negative = inhibition [1] -8.83% [at 23.6 µM] | activity change, negative = inhibition [2] -6.89% [at 23.6 µM] | activity change, negative = inhibition [4] -16.3% [at 23.6 µM] | activity change, negative = inhibition [5] -0.97% [at 15.8 µM]

CCC(Cl)CC(Cl)C(Cl)C(Cl)C(Cl)C(C)Cl (stereo unspecified)
active: Potency [2] 1.73 µM | Potency [3] 1.38 µM
inactive: activity change, negative = inhibition [1] -20% [at 23.6 µM] | activity change, negative = inhibition [6] 36.6% [at 23.6 µM]

CC(=O)Oc1cccc(O)c1
inactive: Potency [1] | Potency [2] | Potency [3] | Potency [5]

CC(=O)c1ccc[nH]1
inactive: Potency [1] | Potency [2] | Potency [3] | Potency [5]

N[C@@H](Cc1cc(I)c(O)c(I)c1)C(=O)O
inactive: Potency [1] | Potency [2] | Potency [4] | Potency [5]

COc1cc(C(C)=O)ccc1OCCCN1CCC(c2noc3cc(F)ccc23)CC1
inactive: Potency [2] | Potency [4]
active: Potency [1] 11 µM | Potency [5] 1.07 µM

NC(=O)c1ccccc1[N+](=O)[O-]
inactive: Potency [1] | Potency [2] | Potency [3] | Potency [5] | Potency [6]

Cc1ccc2nc(N)[nH]c(=O)c2c1Sc1ccncc1
active: Potency [1] 15.5 µM | Potency [2] 1.55 µM | Potency [4] 2.88 µM
inactive: Potency [5]

CCCC(=O)OC(=O)CCC
inactive: Potency [1] | Potency [2] | Potency [3] | Potency [5] | Potency [6]

CCOCCC(=O)OCC
inactive: Potency [1] | Potency [2] | Potency [3] | Potency [5]

COc1ccc(C2C(=O)c3ccccc3C2=O)cc1
active: Potency [2] 8.71 µM
inactive: Potency [1] | Potency [4] | Potency [5]

CC1CCCC(=O)C1=O (stereo unspecified)
inactive: Potency [1] | Potency [2] | Potency [4] | Potency [5]

COC(=O)CC(C(C)=O)C(=O)OC (stereo unspecified)
active: Potency [3] 44.8 µM
inactive: Potency [1] | Potency [2] | Potency [5]

Cc1oc(=O)oc1COC(=O)[C@@H]1N2C(=O)[C@@H](NC(=O)[C@H](N)c3ccccc3)[C@H]2SC1(C)C
inactive: Potency [1] | Potency [2] | Potency [4] | Potency [5]

CCSC(=O)N(CC)CC
inactive: Potency [1] | Potency [2] | Potency [3] | Potency [5] | Potency [6]

COc1cc(NCc2ccc3nc(N)nc(N)c3c2C)cc(OC)c1OC
inactive: Potency [5]
active: Potency [1] 13.8 µM | Potency [2] 9.77 µM | Potency [4] 7.76 µM

CCN(CC)c1cccc(O)c1
active: Potency [1] 36.3 µM | Potency [2] 5.13 µM | Potency [4] 64.6 µM
inactive: Potency [5]

CCCc1nc2c(C)cc(-c3nc4ccccc4n3C)cc2n1Cc1ccc(-c2ccccc2C(=O)O)cc1
active: Potency [2] 7.76 µM
inactive: Potency [1] | Potency [4] | Potency [5]

CCC1CCC(CCC(=O)O)C1 (stereo unspecified)
inactive: Potency [1] | Potency [5]
active: Potency [2] 40.8 µM | Potency [3] 36.4 µM

CCCCCCCCCCCCCCN(C)C
inactive: activity change, negative = inhibition [1] -19.3% [at 23.6 µM] | activity change, negative = inhibition [3] -16.9% [at 23.6 µM] | activity change, negative = inhibition [5] -0.651% [at 15.8 µM] | activity change, negative = inhibition [6] -11.1% [at 23.6 µM]

CC(C)COC(=O)COc1cc(Cl)c(Cl)cc1Cl
active: Potency [2] 8.91 µM | Potency [3] 35.5 µM | Potency [4] 31.6 µM

CNCc1ccc(NC(=O)c2c[nH]c3c2C(=O)CCC3)cc1
inactive: Potency [1] | Potency [5]
active: Potency [4] 31.7 µM

O=C(O)c1ccc(O)cc1O
inactive: Potency [1] | Potency [3] | Potency [4] | Potency [5] | Potency [6]

Nc1c(Cl)cc(Cl)cc1[N+](=O)[O-]
inactive: Potency [1] | Potency [5] | Potency [6]
active: Potency [4] 5.64 µM

CC1=CC[C@@]23C[C@@H]1C(C)(C)[C@@H]2CC[C@H]3C
inactive: Potency [1] | Potency [5]
